LMNA splice mod: changes lamin A minigene splicing in HeLa cells; HeLa LMNA splicing GFP/RFP minigene ratio, 48 h; Potency, µM (top dose mostly 46.1 µM), without a hit: at the highest dose ratio change, negative = inhibition, actives largely listed as inhibitors; 0.01% of 200,000 active; AID 1487; active means well fitted inhibition curve with a large enough effect in the signal ratio, with a control signal flat, not every such curve was filed as active; inconclusive means small, poorly fitted or top-dose-only effect, or effect the other way, or a change in a side signal; the % refers to the signal ratio; further: on the % scale 0 is the no-effect control and ±100 the full control effect
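Read-out is the ratio of GFP to DsRed2 object intensity, acquired by 488 nm laser-scanning cytometry on HeLa lamin A-EGFP minigene reporter cells. Compound incubation 48 hrs at 37 °C in Opti-MEM with 2% FBS; DMSO 0.5% final.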
HTT ATP protect: protects HTT-Q103 PC12 cells, measured by ATP; PC12 HTT-Q103 induced, cytoprotection, ATP luminescence, 40 h; Potency, µM (series often up to 56.4 µM), for the others: cytoprotection (ATP increase), usual class: activators; 0.14% of 230,000 active; AID 1471; further: % of control where 0% means no effect; nearly all actives have a fitted effect of over 45% in size
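Readout: ATPlite luminescence (ATP level). Model: stable PC12, inducible Htt exon1 Q103-GFP. Inducer: tebufenozide, 100 nM final. Compounds: dose series. No G418 in medium.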
HPGD inh: HPGD (human) dehydrogenase inhibition. 4.3% of 150,000 active. purified HPGD, NADH fluorescence kinetic, PGE2 substrate. AID 894. Potency, µM, for inactives: at the top dose activity change, negative = inhibition, usual class: inhibitors; active means well fitted inhibition curve with a large enough effect, not every such curve was filed as active; inconclusive means small, poorly fitted or top-dose-only effect, or another doubt; inactive means no such curve, though single readings can be large or run the other way; further: on the % scale 0 is the no-effect control and ±100 the full control effect
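NADH formation kinetics: reaction with 30 uM PGE2 and 1 mM NAD+ (final), 20 nM enzyme, Tris-HCl pH 8 with Tween 20, after 15 min compound preincubation at room temperature. Fluorescence change, last versus first of five reads.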
HTT aggregate: inhibitors of mutant huntingtin aggregate formation in PC12 cells; PC12 HttQ103-GFP aggregates, Acumen cytometry, 40 h; Potency, µM (highest dose often 46.1 µM), inactives show at the highest dose activity change, negative = inhibition, usual class: inhibitors; 1.1% of 220,000 active; AID 1688; further: on the % scale 0 is the no-effect control and ±100 the full control effect; nearly all actives have a fitted effect of over 60% in size
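Quantitative HTS on tebufenozide-induced (100 nM) PC12 cells stably expressing polyQ103 Huntingtin exon 1–GFP. Reduction of bright GFP aggregates, detected by laser scanning cytometry after lysis, identified actives across the titration.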
ALDH1A1 inh: ALDH1A1 (human) enzyme inhibition. Purified ALDH1A1, NADH fluorescence, propionaldehyde substrate. Potency, µM (titrated, usually from 75.3 µM), for the others: at the top dose activity, negative = inhibition, hits mostly inhibitors. 7.3% of 220,000 active; active means well fitted inhibition curve with a large enough effect, not every such curve was filed as active; inconclusive means small, poorly fitted or top-dose-only effect, or another doubt; inactive means no such curve, though single readings can be large or run the other way;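 further: plate controls were no enzyme wells and a reference inhibitor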
Target sequence (P00352 whole entry, looked up): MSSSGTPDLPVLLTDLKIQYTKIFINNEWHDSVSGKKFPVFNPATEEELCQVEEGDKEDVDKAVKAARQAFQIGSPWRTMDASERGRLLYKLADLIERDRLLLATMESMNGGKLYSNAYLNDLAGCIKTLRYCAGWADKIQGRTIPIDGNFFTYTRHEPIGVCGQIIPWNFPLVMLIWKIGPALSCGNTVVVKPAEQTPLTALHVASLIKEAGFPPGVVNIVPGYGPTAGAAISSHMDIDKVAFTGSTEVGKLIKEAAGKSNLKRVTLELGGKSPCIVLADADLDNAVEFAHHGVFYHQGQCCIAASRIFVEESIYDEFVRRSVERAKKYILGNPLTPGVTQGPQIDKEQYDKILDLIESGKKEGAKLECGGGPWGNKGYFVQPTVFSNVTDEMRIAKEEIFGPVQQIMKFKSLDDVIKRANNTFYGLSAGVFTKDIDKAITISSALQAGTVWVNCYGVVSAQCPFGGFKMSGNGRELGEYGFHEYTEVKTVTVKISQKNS
Numbers without * were called inactive; [ ] = another dose, or the depositor's remark. Only some compounds are listed: those with a hit (about 8.8% of all), similar ones and a draw of the others. Unless noted, the call rests on the fitted dose curve; in most records, active means well fitted curve in the direction sought with a large enough effect; inconclusive means small, poorly fitted or top-dose-only effect, or another doubt; inactive means no such curve, though single readings can be large; an effect the other way counts as inactive or inconclusive. Potency means the concentration at half of the fitted maximal effect.

O=C(O)CCC(=O)NNC(=O)c1ccc([N+](=O)[O-])cc1 was read as HTT ATP protect 10%[10 µM] and HTT aggregate 11%[9.22 µM].
Screening C=C1C2CC[C@]3(CCC4[C@@]5(C)CCC[C@@]4(CN(CCO)C5)[C@@H]3C2)[C@@H]1O (some centres not stated) returned HPGD inh -3% and ALDH1A1 inh -4%.
`COc1ccc(CNc2ccnc(-c3ccc(N(C)C)cc3)n2)c(OC)c1` gave LMNA splice mod inconclusive, HTT ATP protect -80% and ALDH1A1 inh inconclusive.
COc1ccc(C(=O)n2nc(C)c(Br)c2C)cc1 was read as LMNA splice mod 4%, HTT ATP protect 1%, HPGD inh -8%, HTT aggregate 1% and ALDH1A1 inh 10µM*.
`Cn1c(=O)c2c(SCc3cccnc3)nc(CC(C)(C)C)nc2n(C)c1=O` gave LMNA splice mod inconclusive, HTT ATP protect 1%, HPGD inh -18%, HTT aggregate -20% and ALDH1A1 inh 0.89µM*.
O=C(CSc1nc(COc2ccccc2)nc2ccccc12)NC1CCCC1 was read as LMNA splice mod 22%[46 µM], HTT ATP protect -27%[10 µM], HTT aggregate -19%[9.22 µM] and ALDH1A1 inh 2%.
`O=C(O)CCCC(=O)Nc1ccc(Cl)cc1` gave HTT ATP protect -8%[10 µM], HTT aggregate -6%[9.22 µM] and ALDH1A1 inh 28µM*.
Cc1ccc(-n2c(C)cc(C(=O)COC(=O)c3c(C)noc3C)c2C)cc1 was read as LMNA splice mod inconclusive, HTT ATP protect -49%, HPGD inh -11%, HTT aggregate 10µM* and ALDH1A1 inh 6%.
O=C(Nc1nc(-c2ccccc2)cs1)C1c2ccccc2Oc2ccccc21 was read as LMNA splice mod 9%, HTT ATP protect -22%[10 µM], HPGD inh -14%, HTT aggregate 0% and ALDH1A1 inh 1.8µM*.
C=CCSc1nc2c(c(=O)[nH]c(=O)n2C)n1CC was read as LMNA splice mod 3%, HTT ATP protect 15%[10 µM], HPGD inh 14µM*, HTT aggregate 4% and ALDH1A1 inh 14µM*.
O=C(COC(=O)CCSc1ccc(Cl)cc1)NCCc1ccccc1 was read as LMNA splice mod -7%, HTT ATP protect 10%[10 µM], HTT aggregate inconclusive and ALDH1A1 inh 0%.
CN1CCN(NC(=S)Nc2ccc(OC(F)F)cc2)CC1 was read as HTT ATP protect -29%, HTT aggregate 20% and ALDH1A1 inh -2%.
CCOC(=O)/C(=N\Nc1ccc(Br)cc1)N1CC(C)OC(C)C1 (configuration not stated) was read as HTT ATP protect -12%[10 µM] and HTT aggregate -2%[9.22 µM].
`O=C(O)c1ccc(NC(CSCc2ccccc2F)C(=O)O)c([N+](=O)[O-])c1` (configuration not stated) gave LMNA splice mod -2%, HPGD inh -17%, HTT aggregate -1% and ALDH1A1 inh 7.9µM*.
`COc1ccc(C(=O)N2CCC3(CCN(Cc4ccccc4OC)CC3)CC2)cc1` gave HTT ATP protect 28%, HPGD inh -5% and ALDH1A1 inh 9%.
CN(C)S(=O)(=O)c1ccc(C(=O)Nc2ccc(CN3CCCC3)cc2)cc1 was read as LMNA splice mod inconclusive, HTT ATP protect -9%, HPGD inh -24%, HTT aggregate -7% and ALDH1A1 inh inconclusive.
For CC1CCCO1 (configuration not stated) the results were HTT ATP protect 11%, HPGD inh -8% and ALDH1A1 inh -2%.
For O=S(=O)(Cc1noc(-c2ccc(Cl)cc2)n1)Cc1ccco1 the results were LMNA splice mod inconclusive, HTT ATP protect -16%[10 µM], HTT aggregate 14%[9.22 µM] and ALDH1A1 inh -13%.
For O=C(CSc1nc2c([nH]c3ccccc32)c(=O)n1-c1ccccc1)NCc1ccc(F)cc1 the results were LMNA splice mod 6%[46 µM].
CCC(=O)Nc1ccc2nc(SCC(=O)N3CCCC3)sc2c1 was read as LMNA splice mod -14%, HTT ATP protect -1%[10 µM], HPGD inh 16µM*, HTT aggregate 2% and ALDH1A1 inh inconclusive.
For CN(C)/C=C1/C(=O)N(c2ccc([N+](=O)[O-])cc2)N=C1c1ccccc1 the results were LMNA splice mod inconclusive, HTT ATP protect 9%[10 µM], HPGD inh -15%, HTT aggregate -13% and ALDH1A1 inh 16µM*.
Screening CCS(=O)(=O)N1N=C(c2cccc(NS(C)(=O)=O)c2)CC1c1ccc(C)cc1 (configuration not stated) returned LMNA splice mod inconclusive, HTT ATP protect -18%, HTT aggregate -16% and ALDH1A1 inh 20µM*.
Cc1cccc(NC(=S)N/C(=N/S(=O)(=O)c2ccccc2)c2ccccc2)c1 was read as LMNA splice mod -3%, HTT ATP protect -17%, HPGD inh inconclusive, HTT aggregate 10% and ALDH1A1 inh 22µM*.
For COc1ccccc1-c1ccc2ncnc(NC3CCNCC3)c2c1 the results were LMNA splice mod inconclusive, HTT ATP protect 9% and ALDH1A1 inh inconclusive.
`O=C(NCc1ccco1)C1CCN(c2nc3ccccc3n2Cc2ccccc2F)CC1` gave LMNA splice mod 18%, HTT ATP protect inconclusive, HPGD inh -15%, HTT aggregate inconclusive and ALDH1A1 inh 28µM*.
COc1cc(C2NC(=S)NC(c3ccccc3)=C2C(C)=O)cc(Br)c1OCC(N)=O (configuration not stated) was read as LMNA splice mod -16%[46 µM], HTT ATP protect -10%, HTT aggregate -1%[9.22 µM] and ALDH1A1 inh 14µM*.
Screening Cc1ccc(S(=O)(=O)Nc2cc(-c3nn(C)c(=O)c4ccccc34)ccc2N2CCOCC2)cc1 returned LMNA splice mod inconclusive, HTT ATP protect -74%, HPGD inh inconclusive, HTT aggregate inconclusive and ALDH1A1 inh 22µM*.
Screening COCc1[nH]nc2c1C(c1cccc(OC)c1)C(C#N)=C(N)O2 (configuration not stated) returned LMNA splice mod 0%, HTT ATP protect 13%, HPGD inh -22%, HTT aggregate -3% and ALDH1A1 inh 28µM*.
For Cc1c(C(=O)Nc2cccc(C(F)(F)F)c2)oc2ccc(S(=O)(=O)N(C)C3CCCCC3)cc12 the results were LMNA splice mod -19%[46 µM].
For COc1ccc(N=C2NN=C(c3c(C)[nH]c4ccccc34)CS2)cc1 the results were LMNA splice mod inconclusive, HTT ATP protect 15%[10 µM], HPGD inh -23%, HTT aggregate -8% and ALDH1A1 inh 14µM*.
Screening COc1cc(Cl)c(NC(=O)c2cc(S(=O)(=O)N3CCOCC3)cn2C)c(OC)c1 returned LMNA splice mod -2%[46 µM].
Screening Cc1ccc(-n2[nH]c(C)c(/C=N/NC(=O)c3ccc([N+](=O)[O-])cc3)c2=O)c(C)c1 returned HTT ATP protect -134%, HTT aggregate 13µM* and ALDH1A1 inh 5%.
`c1ccc(-c2nnc3sc(-c4ccncc4)nn23)cc1` gave LMNA splice mod 2%, HTT ATP protect -7%, HPGD inh -14%, HTT aggregate 6% and ALDH1A1 inh inconclusive.
